# Data taken from publication PMC4552634, “A New Set of Chemical Starting Points with Plasmodium falciparum Transmission-Blocking Potential for Antimalarial Drug Discovery” (PLoS ONE, 2015).
# About 3,200 (25%) of roughly 13,000 compounds showed an effect of 50% or more. The list shows a part of the results.
# System: P. falciparum stage V gametocytes
# Design: BacTiter-Glo ATP luminescence viability of purified stage V gametocytes in 384-well plates, per cent inhibition versus DMSO
# Conditions: 48 h, 5 µM; inhibitor
row,Structure (SMILES),% Inhibition
1,Cc1cc(-c2ccc(CNC3CCN(C)CC3)cc2)ccc1S(=O)(=O)NCc1ccccc1 [TCMDC-132474],44.56%
2,Oc1cccc(-c2nc(-c3ccccc3)c(-c3ccc(Oc4ccc(-c5[nH]c(-c6cccc(O)c6)nc5-c5ccccc5)cc4)cc3)[nH]2)c1 [TCMDC-125666],-19.27%
3,CCc1cccc2c(C#N)cn(CC(=O)NCCc3ccccc3)c12 [TCMDC-124363],56.03%
4,CC(CNCc1cn(Cc2cc(Br)cc(Br)c2)c2ccccc12)CNc1cc(=O)c2ccccc2[nH]1 (stereo not drawn) [TCMDC-140681],91.88%
5,CC[C@H](C)CNC(=O)c1cccc(-c2cccc(CN3CCC(N4CCCC4)CC3)c2)n1 [TCMDC-134224],16.22%
6,COc1ccc(N2CCN(CCCCNC(=O)c3ccc(NC(=O)c4cc(Cl)cc(Cl)c4)cc3)CC2)c(OC)c1 [TCMDC-138158],-3.672%
7,COc1ccc(-c2ccc(CNC(=O)c3ccc(C#N)cc3)c(F)c2)cc1CN1CCCN(C)CC1 [TCMDC-133368],-37.75%
8,CCc1cc2c3c(N)nc(N)nc3ccc2n1C(CC)CC [TCMDC-137309],2.246%
9,COc1ccc2nccc(N(C)CC3(O)CCN(CCc4ccc5c(c4)NC(=O)CS5)CC3)c2n1 [TCMDC-141472],49.29%
10,COc1ccc(Nc2nccc(N3CCC(NS(=O)(=O)c4ccc(NC(C)=O)cc4)C3)n2)cc1 (stereo not drawn) [TCMDC-133608],-25.9%
11,Cc1cccc2nc(-c3ccc(-c4cccc(NC(=O)C(C)CN5CCN(C)CC5)c4)s3)[nH]c12 (stereo not shown) [TCMDC-137155],-49.23%
12,COc1ccc(CNc2nc(NCc3ccccc3)c3cc(OC)c(OC)cc3n2)cc1OC [TCMDC-131893],102.4%
13,CS(=O)(=O)Nc1cccc(-c2cnc3[nH]cc(-c4ccc(C(=O)O)cc4)c3c2)c1 [TCMDC-136215],-36.34%
14,O=[N+]([O-])c1cccc(NC(=S)N2CCCN(Cc3ccc(F)cc3F)CC2)c1 [TCMDC-141015],78.9%
15,COc1ccc(-c2nonc2NC(=O)c2cccc(C)c2)cc1OC [TCMDC-125399],77.34%
16,CC(C)C[C@H]1c2[nH]c3ccc(Cl)cc3c2CCN1C(=O)CCc1ccccc1 [TCMDC-135179],1.219%
17,Cl.Nc1nc(Nc2ccc(Cl)cc2)nc2ccccc12 [TCMDC-124354],6.388%
18,CN(Cc1cccc(F)c1)C1CCN(c2cc(NC(=O)c3cccc(F)c3)ccn2)CC1 [TCMDC-135015],-7.193%
19,CC(CNC(=O)C(c1cc2ccccc2o1)N1CCN(C(c2ccccc2)c2ccccc2)CC1)c1ccccc1 (stereo not drawn) [TCMDC-141010],11.08%
20,CCOc1ccc(N2CCN(CCCCNC(=O)c3ccc(NC(=O)c4ccc(Cl)cc4)cc3)CC2)c(OCC)c1 [TCMDC-138243],4.088%
21,CCOc1ccc2nc(C)cc(NN=Cc3cccc([N+](=O)[O-])c3)c2c1 [TCMDC-142049],64.63%
22,O=C(NC1CCC(N2CCC(O)(c3ccc(F)cc3)CC2)CC1)c1cc2ccccc2[nH]1 (stereo not drawn) [TCMDC-132887],9.268%

row,Structure (SMILES),% Inhibition
1,COc1cc2c(cc1OC)-c1cc(=Nc3c(C)cc(C)cc3C)n(C)c(=O)n1CC2 [TCMDC-125545],16.19%
2,CC(NC(=O)c1ccc(O)c(-c2ccc(Cl)c(Cl)c2)c1)C(=O)NC1CCCCC1 (stereo not drawn) [TCMDC-140823],42.42%
3,CCOc1c(CNCCCNc2nc3ccccc3[nH]2)cc(Br)cc1OC [TCMDC-140089],52.36%
4,Cc1cc(N2Cc3ccccc3C2)nc(Nc2ccc(S(=O)(=O)N3CCOCC3)cc2)n1 [TCMDC-134229],-25.67%
5,COc1ccc2ncc(F)c(CCN3C4CCC3CC(NCc3ccc5c(c3)OCCO5)C4)c2n1 (stereo not drawn) [TCMDC-135638],37.56%
6,CC(C)n1cc(CN2CCCC(C(=O)Nc3cccc(-c4cc5ccccc5[nH]4)c3)C2)cn1 (stereo not shown) [TCMDC-124681],-62.3%
7,CCCN(CCC)C(=O)c1cc(C(=O)N[C@@H](Cc2ccccc2)[C@H](O)CNCc2cccc(OC)c2)cc(N2CCCCS2(=O)=O)c1 [TCMDC-138893],-16.98%
8,COc1cccc(CN2CCCN(Cc3cccc(NC(=O)c4ccc(Cl)c(Cl)c4)c3)CC2)c1 [TCMDC-141830],58.26%
9,C(=NNc1cc(-c2ccccc2)nc2ccccc12)c1cccnc1 [TCMDC-142052],-23.81%
10,CN1CCC(Oc2cc(NC(=O)Nc3ccc(-c4ccncc4)c(C(F)(F)F)c3)ccc2Cl)CC1 [TCMDC-139223],-12.77%
11,CC(C)N1CCN(c2ccc(OCCCCN3CCN(c4cccc(Cl)c4Cl)CC3)cc2Cl)CC1 [TCMDC-136639],-87.47%
12,Cn1cc(C(=O)Nc2cccc(-c3cccc(-c4nc5ccc(F)cc5[nH]4)c3)c2)n(C)c1=O [TCMDC-137136],-0.01557%
13,CCOC(=O)NC1=NC(C)(C)N(OCc2cccc3c2ccc2ccccc23)C(NC(=O)OCC)=N1 [TCMDC-131339],9.295%
14,NC(=O)N1CCN(Cc2ccc(Br)cc2)CC1 [TCMDC-137933],4.957%
15,Cc1cccc2[nH]c(-c3cccc(-c4ccc(NC(=O)c5cnn6cccnc56)cc4)c3)nc12 [TCMDC-136868],-35.86%
16,O=C(Nc1ccc2nc(-c3ccccc3)[nH]c2c1)c1cc(-c2ccc3c(c2)OCCO3)n[nH]1 [TCMDC-134398],9.818%
17,O=C(NCCCN1CCCCC1)c1ccc(Nc2nccc(Nc3ccc(Oc4ccccc4)cc3)n2)cc1 [TCMDC-138609],-10.89%
18,O=S(=O)(Nc1ccc2nccc(N3CCNCC3)c2c1)c1ccc(-c2ccccc2)cc1 [TCMDC-139546],12.57%
19,CCc1c(C)nc(-n2nc(C)cc2NC(=O)c2cccc3ccccc23)[nH]c1=O [TCMDC-124936],19.12%
20,O=C(/C=C/c1ccc(-c2nc3ccc(Cl)cc3[nH]2)cc1)NC1CCN(Cc2ccccc2)CC1 [TCMDC-140443],63%
21,O=S(=O)(Nc1cccc(CCN2CCC(N3CCCCC3)CC2)c1)c1cccc(C(F)(F)F)c1 [TCMDC-134086],60.6%
